Inconclusive results are not listed. Activity calls are given as the source filed them. The call rests on the fitted dose curve; in most records, active means well fitted inhibition curve with a large enough effect; inconclusive means small, poorly fitted or top-dose-only effect; inactive means no such curve, though single readings can be large or run the other way.
assay: Acumen qHTS Assay for Inhibitors of the mTORC1 Signaling Pathway in MEF (Tsc2-/-, p53-/-) Cells: Hit Validation; conditions: Acumen imaging; activity change, negative = inhibition: at 37.3 µM (top of the series);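 further: phospho-rpS6 Ser235/236 immunofluorescence normalized to propidium iodide cell count; nearly all actives have a fitted effect of over 65% in size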;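 on activity change, negative = inhibition: cells exposed to compound for 24 hours; plate controls were DMSO for no effect and 7.5 nM rapamycin control for full effect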
Potency means the concentration at half of the fitted maximal effect.

Compound	activity change, negative = inhibition [%]	Potency
CCCCN(C)CCNC(=O)c1cc2c(=O)n(C)c3ccccc3c2n1C	-0.172	–
COc1cc(C(=O)N(CCCN(C)C)c2nc3c(OC)cccc3s2)cc(OC)c1OC	19.6	–
COc1ccc(CCN2CCC(CNC(=O)c3cnn(-c4cccc(Cl)c4)c3C3CCN(C(=O)OC(C)(C)C)CC3)CC2)cc1	–	6.56 µM (active)
COc1ccccc1N1CCN(Cc2cc(COC(C)C)c3cccnc3c2O)CC1	–	5.21 µM (active)
Cc1ccc(C(=O)CC2(O)C(=O)N(Cc3ccccc3)c3ccc(Br)cc32)cc1 (configuration not stated)	–	11.7 µM (active)
Cc1ccc(-c2nnc(Nc3cccc(Cl)c3)c3ccccc23)cc1S(=O)(=O)N1CCN(C)CC1	-42.6	–
O=C(Cn1c(=O)c2cccn2c2ccccc21)NCc1ccccc1F	18.1	–
CCCCN(C)C(=O)CSc1c2c(nc3ccc(Cl)cc13)CCCC2	-13.3	–
O=C(Nc1cccc(NC(=O)c2ccccc2Cl)c1)c1cccc(Br)c1	-1.41	–
CCN(CC)CCNC(=O)c1cc(-c2ccc(Br)s2)nc2ccccc12	–	11.7 µM (active)
COc1ccc2cc(CNc3ccccc3)c(=O)n(CC(=O)Nc3ccc(C)cc3C)c2c1	-44	–
Cc1ccc(S(=O)(=O)c2nc(-c3ccco3)oc2SC(C)c2ccccc2)cc1 (configuration not stated)	-7.74	–
CCOC(=O)C(Cc1c[nH]c2ccccc12)NC(=O)COc1ccc(Cl)cc1 (configuration not stated)	-4.4	–
Cc1cccc(Nc2nnc(-c3ccc(C)c(S(=O)(=O)N4CCN(C)CC4)c3)c3ccccc23)c1	-6.53	–
Cc1ccc(CN2C(=O)C(O)(CC(=O)c3ccc(C)cc3)c3ccccc32)cc1 (configuration not stated)	–	4.65 µM (active)
CCOc1ccc(CNC(=O)c2ccccc2NC(=O)c2nsc3ccccc23)cc1	-112	–
CC(C)CCNC(=O)C(=O)Nc1c2c(nn1-c1ccc(Cl)cc1)CSC2	–	5.85 µM (active)
COc1cc(C(=O)CC2(O)C(=O)N(Cc3ccccc3Cl)c3ccccc32)cc(OC)c1OC (configuration not stated)	-2.03	–
COc1ccc2c(c1)CC(C(=O)Nc1cc(Cl)ccc1C)CO2 (configuration not stated)	-12.5	–

Compound	activity change, negative = inhibition [%]	Potency
COc1ccc2c(CNCCc3cccs3)c(C(=O)O)n(Cc3ccc(F)cc3Cl)c2c1	-51.9	–
Cc1cccn2c(Nc3ccccc3)c(-c3cccs3)nc12	26.1	–
Cc1cc(C)cc(NC(=O)c2cnn(-c3ccc(C)c(C)c3)c2C2CCNCC2)c1	-31.5	–
COc1ccc(OC)c(C(=O)CC2(O)C(=O)N(Cc3ccccc3C)c3ccccc32)c1 (configuration not stated)	–	2.61 µM (active)
CCOc1ccccc1NC(=O)N(Cc1ccc(F)cc1)C1CCN(CC)CC1	-15.8	–
CC1C(=O)Nc2ccc(S(=O)(=O)Nc3ccccc3Br)cc2NC1=O (configuration not stated)	8.5	–
O=C(Nc1ccc2oc(-c3cc(Br)ccc3Cl)nc2c1)c1cc2ccccc2o1	-105	–
COc1cccc(-c2nc(SCC(=O)NCC3CCCO3)c(-c3ccc(F)cc3)[nH]2)c1 (configuration not stated)	-3.33	–
COc1ccc(CNCCC(c2ccc3c(c2)OCO3)c2ccccc2OC)cc1 (configuration not stated)	-87.3	–
CCCCNC(=O)CSc1nc2nc(C)c(Cc3ccccc3C)c(C)n2n1	7.74	–
Cc1ccc(S(=O)(=O)c2nc(-c3cccs3)oc2SCC(=O)Nc2cc(C)cc(C)c2)cc1	-132	–
CCC1CCc2nc3sc(C(=O)Nc4ccc(C)cc4)c(N)c3cc2C1 (configuration not stated)	–	8.26 µM (active)
CCc1ccc(NC(=O)Cn2nc(C(F)(F)F)c3c2CCCC3)cc1	-28	–
Cc1ccc(NC(=O)CSc2nc(=O)cc(N)n2CCc2ccccc2)cc1	-30	–
COC(=O)CN1C(=O)C(C)(C)c2cc(S(=O)(=O)Nc3ccc(Br)cc3F)ccc21	–	9.27 µM (active)
COc1ccc(-n2ncc3c(NCCCOC(C)C)ncnc32)cc1	1.17	–
CCC(C(=O)N1CCN(c2cccc(C)c2C)CC1)n1nc(C)c2sc3ccccc3c2c1=O (configuration not stated)	-0.603	–
NS(=O)(=O)c1cc(C(=O)O)c(NCc2ccco2)cc1Cl	34.6	–

Reference: PubChem BioAssay AID651784 (National Center for Advancing Translational Sciences (NCATS), 2012)
